Compound activity: PubChem BioAssay, National Center for Advancing Translational Sciences (NCATS)
G9a inh: inhibitors of human histone lysine methyltransferase G9a. Q96KQ7. G9a H3K9 monomethylation, AlphaScreen, 2 h. Potency, µM (top dose mostly 102 µM), inactives show at the top dose activity, negative = inhibition, hits mostly inhibitors. actives 8.8% (n = 350,000). AID 504332; also: potency is read from the fitted curve at half-maximal effect; nearly all actives have a fitted effect of over 75% in size
Target sequence (Q96KQ7 913-1193 limits assumed): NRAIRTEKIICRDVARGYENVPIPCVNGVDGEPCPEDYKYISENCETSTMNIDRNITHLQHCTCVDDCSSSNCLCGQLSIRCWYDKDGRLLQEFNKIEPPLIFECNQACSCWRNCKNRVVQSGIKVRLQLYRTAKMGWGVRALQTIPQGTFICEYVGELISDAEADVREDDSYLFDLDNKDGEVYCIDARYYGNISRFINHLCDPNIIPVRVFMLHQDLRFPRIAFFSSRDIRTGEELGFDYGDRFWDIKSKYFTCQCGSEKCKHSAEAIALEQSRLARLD
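AlphaScreen detection with an anti-monomethyl H3K9 antibody quantified product after a 2 h room-temperature reaction containing 500 nM biotinylated H3K9 peptide, 20 µM SAM and 20 nM enzyme, which had been preincubated 15 min with compound.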
Coupling enz: counter-screen for Giardia aldolase inhibitors: coupling enzyme system. coupling enzyme system counterscreen, AmpLite Red fluorescence. activity change, negative = inhibition, % at 58.2 µM, hits read low. actives 0.67% (n = 290,000); in the data active = activity change below about -30%
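Compounds tested against the coupling enzymes alone at 57.5 uM final; readout was AmpLite Red fluorescence (525/598 nm) after 20 min at RT.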
Sfp PPTase inh: blocks B. subtilis Sfp PPTase activity. Potency, µM, for inactives: largest response in the series, negative = inhibition, actives largely listed as inhibitors. AID 1490. Q9F4F7. Biochemical Sfp PPTase activity, qHTS. actives 3.5% (n = 310,000);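 also: the enzyme is Sfp with the accession as filed and its product quenches rhodamine fluorescence; potency is read from the fitted curve at half-maximal effect; 0% = enzyme reaction without inhibitor and -100% = no enzyme wells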
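With Hepes-Na pH 7.6 buffer containing 10 mM MgCl2, Sfp (15 nM) modified BHQ-2-YbbR (12.5 uM) using rhodamine-CoA (5 uM). Two reads 30 minutes apart at 525/598 nm yielded each well's rate.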
Tau fibril ThT: inhibitors of human tau fibril formation, thioflavin T binding; P10636; recombinant tau K18 P301L, heparin-induced fibrillization, ThT fluorescence; Potency, µM (titrated, usually from 57.4 µM), inactives show at the top dose activity, negative = inhibition, hits mostly inhibitors; actives 2.1% (n = 270,000); also: potency is read from the fitted curve at half-maximal effect; nearly all actives have a fitted effect of over 55% in size
Target sequence (P10636 561-689 P618L limits assumed): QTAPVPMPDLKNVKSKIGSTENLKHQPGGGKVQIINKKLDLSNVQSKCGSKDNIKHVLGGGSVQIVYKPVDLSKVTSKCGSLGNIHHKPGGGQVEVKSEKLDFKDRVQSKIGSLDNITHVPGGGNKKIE
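Tau K18 P301L fragment (15 uM unlabeled plus 0.24 uM Alexa 594-labeled) in 100 mM sodium acetate pH 7 with compound, fibrillization induced by 20 uM heparin for 6 hr at 37 C. Thioflavin T (30 uM) added, fluorescence read after 1 hr (ex 450, em 510 nm).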
Tau fluor counter: counter-screen for tau fibril formation inhibitors; tau K18 P301L (four-repeat tau fragment) Alexa594 fluorescence, heparin fibrillization; Potency, µM (top dose mostly 57.7 µM), for the others: at the highest dose activity change, negative = decrease; actives 0.93% (n = 280,000); AID 1463; also: potency is read from the fitted curve at half-maximal effect; nearly all actives have a fitted effect of over 55% in size
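Human K18 P301L tau (15 uM unlabeled plus 0.24 uM Alexa 594-labeled, final) in 100 mM sodium acetate pH 7 was mixed with compound and 20 uM heparin and incubated 6 hr at 37 C.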
Tau FP inhib: blocks human tau fibril formation measured by polarization; actives 0.39% (n = 280,000); AID 1468; K18 P301L tau heparin fibrillization, Alexa594 FP, 6 h; Potency, µM (highest dose often 57.7 µM), for the others: at the top dose activity, negative = inhibition, hits mostly inhibitors; P10636; also: potency is read from the fitted curve at half-maximal effect; nearly all actives have a fitted effect of over 55% in size
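Human K18 P301L fragment (15 uM unlabeled plus 0.24 uM Alexa 594-labeled) in 100 mM sodium acetate pH 7 with compound, aggregation induced by 20 uM heparin for 6 hr at 37 C. ThT (30 uM) added for 1 hr, then Alexa 594 FP read.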
Active calls of the source: *; ? = inconclusive; / = no result given; ! = a repeat was not active; [ ] = dose if it differs, or a comment. Shown are actives, neighbours in structure and some others; about 11% of the full set was active somewhere. Unless noted, calls follow the shape of the dose curve; as a rule, active = well fitted curve in the direction sought with a large enough effect; inconclusive = small, poorly fitted or top-dose-only effect, or another doubt; inactive = no such curve, though single readings can be large; an effect the other way counts as inactive or inconclusive. Unless noted, % is scaled to controls: 0 for no effect and ±100 for the full control effect.

SMILES | G9a inh | Coupling enz | Sfp PPTase inh | Tau fibril ThT | Tau fluor counter | Tau FP inhib
CCCN(C(=O)COC(=O)c1cc(CC)c(C)s1)c1c(N)n(Cc2ccccc2)c(=O)[nH]c1=O | 50µM* | / | / | / | / | /
O=C(Cn1c(=O)n(Cc2ccc(C(=O)NCc3ccccc3Cl)cc2)c(=O)c2ccccc21)Nc1ccc(F)cc1 | 4%[59 µM] | / | / | 7% | -18% | ?
C/C(=N\Nc1nc2ccccc2s1)c1ccc(Br)s1 | 35µM* | -1 | 9% | ? | 11µM*[quencher] | ?
Cn1ccc2cc(S(=O)(=O)N3CCCC(C(=O)NCc4ccc(F)cc4)C3)ccc21 (centres undefined) | 3%[59 µM] | / | / | -1% | -16% | 0%
COc1ccc(CN2CCN(Cc3ccccc3F)CC2)cc1OC | 8.9µM* | -1 | ? | / | / | /
CCOC(=O)CCN1C(=O)[C@H]2[C@H]3[C@H](O)[C@H](O)C/C(=N/OC/C=C(\C)CCC=C(C)C)[C@H]3CC[C@@H]2C1=O | / | 0 | 16% | -8%[11.5 µM] | -9%[11.6 µM] | 1%[11.6 µM]
COc1cccc(/C=C2/NC(=O)N(CC(=O)Nc3ccc(C)cc3)C2=O)c1OCc1cccc(C(=O)O)c1 | ? | 6 | ? | / | / | /
Cc1ccc(-c2nn(-c3cc(N4CCNCC4)ccc3[N+](=O)[O-])c(=O)c3ccccc23)cc1 | 32µM* | 0 | -26% | ? | -17% | -2%
CCOc1cc(/C=C2/C(=O)ON=C2C)ccc1O | 50µM* | -1 | -19% | / | / | /
c1ccc2c3c([nH]c2c1)[C@@H]1[C@H]2CC[C@H]([C@H]4CCCN[C@H]42)N1CC3 | 10µM* | -3 | 8% | / | / | /
CN1CCc2c(sc3c2C(=O)NC(c2ccc(OC(=O)c4ccc(Cl)cc4)cc2)N3)C1 (centres undefined) | 16µM* | / | / | 6.3µM* | -12% | -4%
CCc1c(C)sc(NC(=S)N2CCN(C(=O)C3CCCO3)CC2)c1C(=O)OC (centres undefined) | 50µM* | / | -24% | / | / | /
CC(C)(C)NC(=O)NC(=O)CSc1ccc(S(=O)(=O)N2CCOCC2)cn1 | 5.6µM* | / | / | / | / | /
Cc1ccc(N(CC(=O)NCc2ccc(OC(C)C)cc2)S(=O)(=O)N(C)C)cc1 | 8%[59 µM] | / | / | 0% | -12% | -2%
Nc1cccn2c(-c3ccc(Cl)c(Cl)c3)cnc12 | 45µM* | 3 | -17% | 13µM* | ? | -6%
COc1ccccc1NS(=O)(=O)c1cccc(C(=O)NN=C2CCCC2)c1 | 1% | 0 | -7% | -5% | -11% | -1%
CCOC(=O)c1ccc(N2N=C(C)/C(=C/C=C/c3ccco3)C2=O)cc1 | ? | 1 | -2% | 3.2µM* | ? | ?
O=C1O/C(=C/Br)CCC1c1cccc2ccccc12 (centres undefined) | 27%[59 µM] | / | / | 18µM* | ? | ?
Cc1c(CCOC(=O)C23CC4CC(CC(C4)C2)C3)sc[n+]1CC#N | -42% | 3 | 7% | -14% | -5% | -8%
O=C(O)/C=C/c1cnc[nH]1 | 13µM*! | 2 | -17% | -4% | -4% | 5%
CCOC(=O)c1ccc(NC(=S)N(CCCN2CCCCCC2)Cc2ccco2)cc1 | ? | 2 | -23% | -15% | -8% | 0%
CCCN(C(=O)CSc1n[nH]c(-c2ccc(OC)cc2)n1)c1c(N)n(Cc2ccccc2)c(=O)[nH]c1=O | 45µM* | / | / | / | / | /
O=C(OCC(=O)c1c[nH]c2ccccc12)c1ccc([N+](=O)[O-])s1 | 45µM* | 0 | 2% | -4% | -10% | -13%
COc1cc2nc(N(CCCN(C)C)C(=O)c3ccc(S(=O)(=O)N4CCc5ccccc54)cc3)sc2cc1OC | 11µM* | / | / | / | / | /
CC(=O)Nc1cccc(C(=O)/C=C/c2ccco2)c1 | 14µM* | 0 | 14µM* | 25µM* | ? | ?
SMILES | G9a inh | Coupling enz | Sfp PPTase inh | Tau fibril ThT | Tau fluor counter | Tau FP inhib
Cc1ccc(NC(=S)N(CCCN2CCOCC2)Cc2ccco2)cc1 | 40µM* | 1 | -29% | 2% | 9% | -1%
Oc1[nH]c2ccccc2c1N=Nc1c(F)c(F)c(Cl)c(F)c1F | -3% | 0 | 18% | / | / | /
Nc1ccc(/C=C/c2ccc3ncccc3c2)cc1 | ? | -2 | -3% | 6.3µM* | -29% | -6%
Cn1nnc2cc(C(=O)N3CCN(c4ccccn4)CC3)ccc21 | 18µM* | 1 | 21% | / | / | /
O=C(CCc1c[nH]c2ccccc12)N1CCN(c2ccc(O)cc2)CC1 | 35µM* | 2 | ? | ? | -19% | 13%
O=c1c(-c2cc(O)c(O)c(O)c2)coc2cc(O)c(O)c(O)c12 | -147%[2.33 µM] | -71* | -92% | 3.5µM* | ? | 7.1µM*
COc1cc(OC)cc(C(=O)Nc2cccc(NC(=O)c3ccccc3)c2)c1 | 19% | -1 | 12% | / | / | /
O=C(NCc1ccc(F)cc1)C(=O)NCC(c1ccc2c(c1)OCO2)N1CCOCC1 (centres undefined) | -1%[59 µM] | / | / | 10% | 1% | -3%
COCCNC(C)C(=O)Nc1ccc(Br)cc1 (centres undefined) | 11µM* | 1 | -26% | -11% | -10% | -5%
COc1cc(/C=C(\C(=O)O)c2ccc(S(=O)(=O)N3CCCC3)s2)cc(OC)c1 | 50µM* | / | / | / | / | /
CC(Oc1ccc2ccccc2c1)C(=O)NNC(=O)Nc1ccccc1 (centres undefined) | 21% | 0 | 2% | / | / | /
Cc1cccc(NC(=O)CN2CCN(C(=O)C3CCCO3)CC2)c1C (centres undefined) | -6%[12.7 µM] | / | 6% | / | / | /
CCn1c(=O)n(CC)c2cc(N3CCCC3)c(NC(=O)c3ccccc3F)cc21 | 40µM* | -5 | -16% | / | / | /
COC(=O)[C@@]1(Cc2ccc(F)cc2)[C@H]2c3cc(C(=O)N4CCCC4)n(CCF)c3C[C@H]2CN1C(=O)c1ccccc1 | / | -1 | -5% | -17% | -5% | -3%
O=C(CCn1c(=O)c2cccn2c2ccc(F)cc21)NCc1ccccc1F | 5%[59 µM] | / | / | 0% | -2% | 0%
CCc1ccc(S(=O)(=O)c2nnn3c2nc(NCCNC(C)=O)c2cc(Cl)ccc23)cc1 | 9%[59 µM] | / | / | 9% | -17% | ?
COc1ccc(CCNS(=O)(=O)c2ccc(F)c(C(=O)Nc3ccc(Cl)cc3)c2)cc1OC | -5%[59 µM] | / | / | 11% | -27% | -21%
OC1CCNC(=S)N1c1ccccc1 (centres undefined) | 1% | 0 | 4% | -7% | -8% | -2%
Cc1cc(O)c(/C=N/Nc2ccccc2Cl)c(=O)o1 | 1.4µM* | 1 | -11% | ? | -8% | -5%
COc1ccccc1C(=O)Nc1nnc(SCC(=O)NC2CCCC2)s1 | -2% | / | 11% | / | / | /
Cc1cc(C)c2nc(N(CCCN(C)C)C(=O)c3ccc(S(=O)(=O)N4CCCCCC4)cc3)sc2c1 | 50µM* | / | / | / | / | /
